Where “and” joins values, the source holds several entries; their conditions need not be identical. Equal entries are not always repeated. Compounds without any hit were thinned out: in the full panel of roughly 83,000, 20% have a hit.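 Assay: single dose, 48 h. Readout: percent growth (0 = no net growth; negative = cell death). Active: <10.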 Calls of active or inactive are those of the source.

Data on 14 compounds can be found in PubChem BioAssay (NCI).

Test systems include T-47D breast; BT-549 breast; MDA-MB-435 melanoma; SW-620 colon; MCF7 breast; HCT-116 colon; HCC-2998 colon; KM12 colon.
Common to all, as to test: NCI-60 one-dose screen, 48 h (100 = growth as untreated, 0 = no growth, -100 = all killed)
Settings in all cases: 10 µM unless noted

`O=c1[nH]c(=O)c2[nH]c(=O)[nH]c2[nH]1`: the growth in the test on T-47D breast is 103% (inactive); in the test with BT-549 breast, 90.8% (inactive); in the test on MDA-MB-435 melanoma it was 100% (inactive); with SW-620 colon, 94.3% (inactive); with MCF7 breast, 92.1% (inactive); with HCT-116 colon, 94.6% (inactive). Moreover, the growth with HCC-2998 colon was 107% (inactive); in the test with KM12 colon, 104% (inactive).
With `CCOCCC(=O)O`, the growth in the test on T-47D breast was 94.1% (inactive); with BT-549 breast, 107% (inactive); in the test with MDA-MB-435 melanoma, 108% (inactive); with SW-620 colon it was 101% (inactive); with MCF7 breast it was 104% (inactive); with HCT-116 colon, 97.3% (inactive). The growth in the test with HCC-2998 colon is 123% (inactive); in the test on KM12 colon, 117% (inactive).
With `CC(=O)Nc1cscc1NC(C)=O`, the growth is 94.4% (inactive) in the test with T-47D breast; 90.3% (inactive) in the test on BT-549 breast; 89.1% (inactive) with MDA-MB-435 melanoma; 97.6% (inactive) with SW-620 colon; 94.5% (inactive) in the test with MCF7 breast; 103% (inactive) in the test with HCT-116 colon. Further, the growth with HCC-2998 colon was 94.1% (inactive); in the test on KM12 colon, 106% (inactive).
On to `O=P(O)(O)OC1C(OP(=O)(O)O)C(OP(=O)(O)O)C(OP(=O)(O)O)C(OP(=O)(O)O)C1OP(=O)(O)O.[Cu+2]` (configuration not stated), for which the growth in the test on T-47D breast is 101% (inactive); in the test on BT-549 breast, 126% (inactive); in the test with MDA-MB-435 melanoma, 101% (inactive); with SW-620 colon, 95.6% (inactive); in the test on MCF7 breast, 86.8% (inactive); in the test with HCT-116 colon, 96.6% (inactive). Further, the growth in the test on HCC-2998 colon was 96.3% (inactive); in the test on KM12 colon it was 100% (inactive).
With `COc1cc([C@@H]2c3cc4c(cc3[C@H](O)[C@H]3COC(=O)[C@@H]23)OCO4)cc(OC)c1OC`, the growth was 40.1% (inactive) and 71.1% (inactive) in the test on T-47D breast; 22.3% (inactive) in the test on BT-549 breast; -23.1% (active) and -44.3% (active) in the test with MDA-MB-435 melanoma; 16.7% (inactive) and 4.24% (active) in the test with SW-620 colon; 18.4% (inactive) and 5.61% (active) in the test with MCF7 breast; 10.5% (inactive) and -40.7% (active) with HCT-116 colon. Moreover, the growth is -10.3% (active) and -60.9% (active) in the test on HCC-2998 colon; 28.4% (inactive) and -3.9% (active) in the test with KM12 colon.
Take `c1ccc2c[n+](Cc3ccc4ccccc4n3)ccc2c1`: the growth in the test on T-47D breast is 62.6% (inactive); in the test on BT-549 breast, 47.2% (inactive); in the test on MDA-MB-435 melanoma it was 90.3% (inactive); in the test on SW-620 colon, 87.5% (inactive); in the test on MCF7 breast, 72.2% (inactive); with HCT-116 colon, 59.3% (inactive). The growth is 71.7% (inactive) with HCC-2998 colon and 76.1% (inactive) in the test with KM12 colon.
Consider `O=c1[nH]nnc2cc(Cl)ccc12`, for which the growth is 106% (inactive) and 98.4% (inactive) in the test on T-47D breast; 110% (inactive) in the test with BT-549 breast; 104% (inactive) and 102% (inactive) with MDA-MB-435 melanoma; 95.3% (inactive) and 99.8% (inactive) with SW-620 colon; 114% (inactive) and 94.5% (inactive) with MCF7 breast; 104% (inactive) and 103% (inactive) in the test on HCT-116 colon. Moreover, the growth in the test on HCC-2998 colon is 109% (inactive) and 98.7% (inactive); with KM12 colon, 101% (inactive) and 102% (inactive).
In the case of `O=C(O)Cc1cc(=O)[nH]n(-c2ccccc2)c1=O`, the growth was 98.2% (inactive) with T-47D breast; 103% (inactive) with BT-549 breast; 108% (inactive) in the test with MDA-MB-435 melanoma; 108% (inactive) with SW-620 colon; 98.9% (inactive) in the test on MCF7 breast; 101% (inactive) in the test on HCT-116 colon. In addition, the growth in the test on HCC-2998 colon is 106% (inactive); in the test with KM12 colon it was 107% (inactive).
Regarding `Nc1ccc2ccc(NS(=O)(=O)N3CCCCC3)cc2c1`, the growth was 46.8% (inactive) in the test on T-47D breast; 29% (inactive) in the test on BT-549 breast; -14.7% (active) in the test with MDA-MB-435 melanoma; 27.9% (inactive) in the test on SW-620 colon; 17.8% (inactive) with MCF7 breast; 9.95% (active) in the test on HCT-116 colon. The growth in the test on HCC-2998 colon was -3.22% (active); in the test with KM12 colon, 15% (inactive).
As to `Nc1c(S(=O)(=O)O)cc(Br)c2c1C(=O)c1ccccc1C2=O`, the growth in the test on T-47D breast was 90% (inactive) and 96.7% (inactive); with BT-549 breast it was 110% (inactive); in the test on MDA-MB-435 melanoma it was 105% (inactive) and 115% (inactive); with SW-620 colon, 109% (inactive) and 111% (inactive); in the test with MCF7 breast it was 96.8% (inactive) and 93.8% (inactive); with HCT-116 colon, 109% (inactive). Moreover, the growth in the test with HCC-2998 colon is 108% (inactive) and 109% (inactive); in the test on KM12 colon, 104% (inactive) and 108% (inactive).
In the case of `O=C1c2ccccc2CN1c1ccccc1`, the growth in the test on T-47D breast is 95.8% (inactive); in the test with BT-549 breast it was 96.6% (inactive); in the test with MDA-MB-435 melanoma it was 97.9% (inactive); in the test on SW-620 colon it was 105% (inactive); with MCF7 breast, 106% (inactive); in the test on HCT-116 colon it was 91.7% (inactive). The values for the growth in the test with HCC-2998 colon and in the test with KM12 colon were 128% (inactive) and 101% (inactive), respectively.
Regarding `CCNC1=CC(=O)c2ncccc2C1=O`, the growth in the test with T-47D breast is 86.1% (inactive); in the test with BT-549 breast, -27.8% (active); with MDA-MB-435 melanoma, -91.7% (active); with SW-620 colon, 13.8% (inactive); in the test on MCF7 breast it was -13.2% (active); in the test on HCT-116 colon, 2.73% (active). In addition, the growth with HCC-2998 colon is 29.8% (inactive); in the test with KM12 colon it was 48.2% (inactive).
Regarding `CCCCCCCCCCCCCCCCC(=O)O`, the growth in the test with T-47D breast was 104% (inactive); with BT-549 breast, 112% (inactive); in the test with MDA-MB-435 melanoma, 109% (inactive); in the test on SW-620 colon it was 105% (inactive); with MCF7 breast, 93.9% (inactive); in the test on HCT-116 colon, 101% (inactive). The growth in the test on HCC-2998 colon is 96.8% (inactive); in the test with KM12 colon, 105% (inactive).
With `CCOP(C)(=O)/C(Cc1ccc(OC)c(OC)c1)=N\O` (configuration not stated), the growth with T-47D breast was 115% (inactive); in the test on BT-549 breast, 115% (inactive); in the test with MDA-MB-435 melanoma, 104% (inactive); in the test with SW-620 colon it was 99.2% (inactive); in the test on MCF7 breast, 104% (inactive); with HCT-116 colon it was 103% (inactive). Moreover, the growth with HCC-2998 colon was 98.5% (inactive); in the test on KM12 colon, 101% (inactive).
